An excerpt weighted towards active compounds, which were near 21% of everything screened.
NS1 inh – inhibitors of influenza NS1 protein function | Potency, µM (top dose mostly 46.1 µM) | 0.4% of 270,000 active | AID 2326; calls by dose curve; further: actives are rising curves; nearly all actives have a fitted effect of over 50% in size
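Read-out: OD600 growth recovery of NS1-expressing budding yeast. Cells grown overnight at 30C in -URA glucose medium, washed, resuspended and diluted 1:100 in 2% galactose assay medium, pH 6.0. Same strain lacking NS1 served as positive control.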
CHX counter – affects cycloheximide protein synthesis inhibition readout, counter-screen. cell reporter, cycloheximide protein synthesis inhibition counterscreen. max response, %. 12% of 300,000 active. AID 2314; in the data active means max response mostly above about 13%, no sharp cut-off; inactive means mostly below about 14%; further: read at 38.3 µM for the half of the compounds with a filed dose
Sm TGR inh – blocks Schistosoma mansoni thioredoxin glutathione reductase; Q962Y6; purified TGR, DTNB reduction, TNB absorbance 405 nm; Potency, µM (titrated, usually from 114 µM), hits mostly inhibitors; 3% of 360,000 active; further: nearly all actives have a fitted effect of over 60% in size
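First, TGR (20 nM dispensed) and NADPH were mixed with compound. Second, a 15 min room-temperature incubation followed. Third, further NADPH and then DTNB were added to start the reaction. Finally, TNB absorbance was monitored kinetically.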
Pf growth 48h – inhibits P. falciparum growth in the first generation, 48 h; P. falciparum luciferase growth in erythrocytes, 48 h; AID 504832; 5.9% of 310,000 active; Potency, µM (doses to about 28.7 µM), actives largely listed as inhibitors
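Compounds are pin-transferred into medium, infected erythrocytes (2% hematocrit, 0.1% parasitemia final) are added, and plates sit one parasite generation at 37 C in 5% CO2. Detection reagent is then added and luminescence measured.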
Pf growth 96h – P. falciparum growth inhibition at 96 hours | P. falciparum luciferase reporter growth, 96 h | Potency, µM (top dose mostly 28.7 µM), hits mostly inhibitors | 6.9% of 320,000 active
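Two-generation exposure (96 h) targets delayed-death phenotype. Reporter parasites carrying integrated firefly luciferase, in red cells at 2% hematocrit and 0.05% parasitemia final, kept at 37 C, 5% CO2; luminescence loss indicates inhibition.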
Shiga inhibitor – inhibitors of Shiga toxin in Vero cells; Vero cells, Shiga toxin protein synthesis inhibition reporter; inhibition, % at 38.7 µM; 9.2% of 290,000 active; in the data active means inhibition mostly above about 28%, no sharp cut-off; inactive means mostly below about 43%
Of the large screens only hits and unclear results are named; the others gave an inactive call. Unless noted, the call rests on the fitted dose curve; in most records, active means well fitted curve in the direction sought with a large enough effect; inconclusive means small, poorly fitted or top-dose-only effect, or another doubt; inactive means no such curve, though single readings can be large; an effect the other way counts as inactive or inconclusive.

O=C(COC(=O)c1ccc([N+](=O)[O-])o1)Nc1cccc(S(=O)(=O)N2CCCCC2)c1	Sm TGR inh inconclusive (no result: NS1 inh)
CCCCCNC(=O)c1ccc2c(=O)n(CC3CCCO3)c(=O)[nH]c2c1 (centres undefined)	Pf growth 48h 1.3µM
COc1ccc(/C=N/Nc2nncn2N)cc1Br	CHX counter 22, Pf growth 48h inconclusive, Pf growth 96h inconclusive (no result: Shiga inhibitor)
O=[N+]([O-])c1ccccc1-c1cc(-c2ccccc2)cc(-c2ccccc2)[n+]1Cc1ccccc1Cl	Pf growth 48h 0.93µM, Pf growth 96h inconclusive (no result: NS1 inh, CHX counter, Shiga inhibitor)
COc1ccc(S(=O)(=O)NCC(c2cccnc2)N2CCN(c3ccc(F)cc3)CC2)cc1C (centres undefined)	Pf growth 48h 4.7µM
CCCC(=O)c1ccc(OC(=O)c2c(-c3ccccc3Cl)noc2C)cc1	none (no result: NS1 inh, CHX counter, Pf growth 48h, Pf growth 96h, Shiga inhibitor)
CCNc1nc(NCC)n2c(SCC(=O)Nc3cc(OC)ccc3OC)nnc2n1	Pf growth 48h inconclusive, Pf growth 96h 8.3µM (no result: NS1 inh, CHX counter, Shiga inhibitor)
CCCOc1ccc(OCCOCCN2CCc3ccccc3C2)cc1	none (no result: Pf growth 48h)
C(=C\c1nc(N2CCCCCC2)c2ccccc2n1)/c1ccccc1	CHX counter 23, Shiga inhibitor 36
COc1cc(C(=O)Nc2nc3ccccc3[nH]2)cc(OC)c1OC	Pf growth 48h inconclusive, Pf growth 96h 9.3µM
O=C(Nc1cc(C(F)(F)F)ccc1N1CCCC1)c1ccc2c(c1)OCO2	Pf growth 48h inconclusive
Cc1ccccc1Nc1nc(-c2sc(NC(=O)c3cccc(Cl)c3)nc2C)cs1	CHX counter 19, Pf growth 48h inconclusive, Pf growth 96h inconclusive
CC(C)CN1CCN(Cc2cnc(-c3ccc(Cl)cc3)nc2)CC1CCO (centres undefined)	CHX counter 13, Pf growth 96h inconclusive
COc1ccc2nc(N3CCCCC3)c(C#N)cc2c1	CHX counter 64, Pf growth 48h inconclusive, Shiga inhibitor 124
CC(=O)Oc1ccc2c(=O)c(-c3nc4ccccc4s3)coc2c1	CHX counter 60, Shiga inhibitor 95 (no result: NS1 inh)
CN(C)c1cccc(C(=O)Nc2nc3ccccc3[nH]2)c1	CHX counter 15
CSc1nsc(SC)c1NC(=O)OCCc1ccccn1	none (no result: Pf growth 96h)
COc1cccc(NC(=O)CN(C)C(=O)Cn2c(=O)oc3ccccc32)c1	Pf growth 96h inconclusive (no result: NS1 inh, CHX counter, Shiga inhibitor)
CC(C)(C)c1ccc(O)c(CN(Cc2c(O)ccc3ccccc23)C2CCCCC2)c1	none (no result: CHX counter, Sm TGR inh, Pf growth 48h, Pf growth 96h, Shiga inhibitor)
Cc1ccc(Cl)cc1Nc1nc(-c2sc(NC(=O)c3cccc(Cl)c3)nc2C)cs1	Pf growth 48h inconclusive, Pf growth 96h inconclusive
CCOc1ccc(Cl)cc1CN1CCOCC1	none (no result: Pf growth 48h)
COc1ccc(C(=O)N[C@H](C(=O)Nc2nc3ccccc3[nH]2)C(C)C)cc1	CHX counter 37, Shiga inhibitor 76 (no result: NS1 inh)
CCc1nc(SCC(=O)Nc2ccccc2OC)c2c(C)c(C)sc2n1	Pf growth 48h 13µM
CSc1nsc(SC)c1NC(=O)OCc1ccccc1	CHX counter 22, Pf growth 96h inconclusive
O=C(NC(NC(=S)Nc1c(Cl)cc(Cl)cc1Cl)C(Cl)(Cl)Cl)OCc1ccccc1 (centres undefined)	Pf growth 48h inconclusive
Cc1cc(/C=N/NC(N)=S)c(O)c(/C=N/NC(N)=S)c1	Pf growth 48h 0.47µM, Pf growth 96h 12µM
CCCc1nnc(NC(=O)c2cc3ccccc3o2)s1	CHX counter 13
Cc1ccc(-c2nnc(SCC(=O)N(C)C)nc2-c2ccc(C)cc2)cc1	Pf growth 48h inconclusive, Pf growth 96h inconclusive
CCOc1cc(S(=O)(=O)N2CCCC2)ccc1Cl	Pf growth 96h 12µM (no result: Pf growth 48h)
CN(C)S(=O)(=O)c1ccc(C(=O)NCCc2ccco2)cc1	CHX counter 24.7, Shiga inhibitor 63.3
O=C(CN(CCc1ccccc1)C(=O)Cn1nnc(-c2cccs2)n1)NCc1ccco1	Sm TGR inh 50µM, Pf growth 96h inconclusive
Cc1ccc(C(=O)N2CCCCC2CCN2CCCCC2)cc1 (centres undefined)	none (no result: NS1 inh, CHX counter, Pf growth 48h, Pf growth 96h, Shiga inhibitor)
O=C(NCC1CCCO1)c1cc(-c2ccccc2F)no1 (centres undefined)	CHX counter 29, Shiga inhibitor 91
COc1ccc(-c2ccc3c(c2)c(-c2cccs2)c(-c2cc(OC)cc(OC)c2)n3C)cc1	Pf growth 48h 2.6µM, Pf growth 96h inconclusive (no result: NS1 inh, CHX counter, Shiga inhibitor)
CCCc1cc(C(=O)Nc2ccc(C(=O)c3ccc(C)cc3)cc2)n(C)n1	Pf growth 96h inconclusive
COCc1nnc(NC(=O)c2cc3ccccc3o2)s1	CHX counter 18, Pf growth 96h inconclusive, Shiga inhibitor 58
O=C(COc1ccccc1F)Nc1ccc(OCc2cc(=O)n3ccccc3n2)cc1	none (no result: NS1 inh, CHX counter, Pf growth 48h, Pf growth 96h, Shiga inhibitor)
Cc1ccccc1NC(=O)Nc1ccccc1C(=O)NCc1ccccc1	none
COc1ccc2c(c1)CCc1c(C(=O)Nc3ccc(OC)cc3OC)noc1-2	none (no result: NS1 inh, CHX counter, Pf growth 48h, Pf growth 96h, Shiga inhibitor)
O=C(O)C1CCCCC1C(=O)Nc1nc(-c2cccs2)cs1 (centres undefined)	none
Cc1ccccc1CN1C(=O)C(C)S/C1=N/N=C/c1ccco1 (centres undefined)	Sm TGR inh 25µM, Pf growth 48h inconclusive
O=C(c1cc(-c2cccs2)on1)N1CCOCC1	CHX counter 37, Pf growth 96h inconclusive, Shiga inhibitor 104
O=C(CN1C(=O)C2C3CCC(C3)C2C1=O)OCC(=O)c1ccc(Br)cc1 (centres undefined)	none
C[C@@H]1O[C@@H](Oc2c(-c3cc(O)c(O)c(O)c3)oc3cc(O)cc(O)c3c2=O)[C@H](O)[C@H](O)[C@H]1O	Pf growth 48h 13µM, Pf growth 96h inconclusive
Cc1ccc2cc(C#N)c(N3CCCC3)nc2c1C	Sm TGR inh 20µM
CCOC(=O)c1nc(-c2ccc(OC)c(OC)c2)no1	none (no result: NS1 inh)
COc1ccc2c(=O)c(N3C(=O)c4ccccc4C3=O)coc2c1	NS1 inh inconclusive
CCCCNC(=O)CN1CCN(c2ncc(NC(=O)c3ccc(Cl)cc3)cc2C(=O)O)CC1	none (no result: NS1 inh, CHX counter, Pf growth 48h, Pf growth 96h, Shiga inhibitor)
CCCC(=O)Nc1c(C)n[nH]c1C	Pf growth 96h 0.59µM
O=C(CSc1nc(C(F)(F)F)cc(=O)[nH]1)N1CCCC1	none (no result: NS1 inh, CHX counter, Shiga inhibitor)
Cc1cc(C(=O)NNC(=O)c2cccc(Cl)c2)no1	none
COc1ccc(CNc2ncnc(N)n2)cc1	none (no result: Pf growth 48h)
COCCCn1c(=O)c2sccc2n2c(CCCC(=O)NCc3cccc(OC)c3)nnc12	Pf growth 48h inconclusive, Pf growth 96h inconclusive
O=C(NCC1CCCCC1)c1cc(S(=O)(=O)N2CCOCC2)ccc1F	Pf growth 48h inconclusive (no result: NS1 inh, CHX counter, Shiga inhibitor)
Nc1nc(-c2cccs2)cs1	CHX counter 34
COc1cc(/C=N/Nc2nncn2N)ccc1OCc1c(C)no[n+]1[O-]	CHX counter 13, Pf growth 48h inconclusive, Pf growth 96h inconclusive
